Shown are actives, neighbours in structure and some others; about 21% of the full set was active somewhere.
NS1 inh – influenza NS1 inhibition; Potency, µM (series often up to 46.1 µM), inactives show at the top dose activity, positive = more growth; 270,000 compounds, 0.4% hits; calls by dose curve; also: potency is read from the fitted curve at half-maximal effect; actives are rising curves; nearly all actives have a fitted effect of over 50% in size
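Recovery from NS1-induced slow growth read by OD600 in budding yeast switched to galactose assay medium (pH 6.0, -URA) at 1:100 dilution. Compound 23 nl per well; the matching strain lacking NS1 serves as control.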
Cycloheximide cs – counter-screen for Shiga toxin inhibitors: cycloheximide protein synthesis inhibition. cell reporter, cycloheximide protein synthesis inhibition counterscreen. 300,000 compounds, 12% hits. AID 2314. max response, %; in the data active = max response mostly above about 13%, no sharp cut-off; inactive = mostly below about 14%; also: read at 38.3 µM for the half of the compounds with a filed dose; 0% is about no effect
Shiga toxin inh – Shiga toxin inhibition | Vero cells, Shiga toxin protein synthesis inhibition reporter | inhibition, % at 38.7 µM | 290,000 compounds, 9.2% hits; in the data active = inhibition mostly above about 28%, no sharp cut-off; inactive = mostly below about 43%; also: 0% is about no effect
SARS PLP yeast – blocks SARS-CoV papain-like protease in a yeast assay | S. cerevisiae expressing SARS-CoV PLpro, growth rescue | Potency, µM (highest dose often 32.9 µM), inactives show at the highest dose activity, positive = growth rescue, usual class: activators | 330,000 compounds, 0.19% hits | AID 485353; calls by dose curve; also: potency is read from the fitted curve at half-maximal effect; 0% is about no effect; nearly all actives have a fitted effect of over 55% in size
Pf growth 48h – inhibits P. falciparum growth in the first generation, 48 h; P. falciparum luciferase growth in erythrocytes, 48 h; AID 504832; 310,000 compounds, 5.9% hits; Potency, µM (top dose mostly 28.7 µM), for the others: top-dose activity change, negative = inhibition, hits mostly inhibitors; also: potency is read from the fitted curve at half-maximal effect; % is scaled to controls: 0 for no effect and ±100 for the full control effect
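First compound was added to culture medium, then infected red cells at 0.1% parasitemia and 2% hematocrit (final). After incubation at 37 C under 5% CO2, luciferase detection reagent was dispensed and light output recorded.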
Pf growth 96h – inhibits malaria parasite growth, 96 h. P. falciparum luciferase reporter growth, 96 h. Potency, µM (titrated, usually from 28.7 µM), inactives show top-dose activity change, negative = inhibition, usual class: inhibitors. 320,000 compounds, 6.9% hits. AID 504834; also: potency is read from the fitted curve at half-maximal effect; % is scaled to controls: 0 for no effect and ±100 for the full control effect
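Delayed-death screen, second-generation endpoint: infected erythrocytes, 2% hematocrit, 0.05% parasitemia final; 96 hours at 37 C, 5% CO2; luciferase detection reagent; luminescence decrease equals reduced growth.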
An asterisk follows results filed as active; i = inactive; ? = inconclusive; . = no result given; [ ] = another dose, or the depositor's remark. Unless noted, calls follow the shape of the dose curve; as a rule, active = well fitted inhibition curve with a large enough effect; inconclusive = small, poorly fitted or top-dose-only effect, or another doubt; inactive = no such curve, though single readings can be large or run the other way.

SMILES | NS1 inh | Cycloheximide cs | Shiga toxin inh | SARS PLP yeast | Pf growth 48h | Pf growth 96h
CCCc1ccc2oc(C(=O)N3CCNC(=O)C3CC(=O)OC)c(C)c2c1 (stereo not drawn) | 0% | 19* | -10 | -7% | -9% | 4%
Cc1nn(Cc2ccc(F)cc2)c2sc(C(=O)Nc3ccc(N4CCOCC4)cc3N3CCOCC3)cc12 | 20% | 1 | -4 | -5% | 12µM* | 15µM*
COC(=O)CSc1nc2ccc(NC(=O)CSc3nnnn3Cc3ccccc3)cc2s1 | ? | -4 | 18 | 4% | 0% | ?
Cc1nc(SCC(O)CCl)c([N+](=O)[O-])[nH]1 (stereo not drawn) | 8% | 0 | -4 | -3% | 35% | 14%
CC(=O)c1cccc(NC(=O)c2ccc3ccccc3c2)c1 | -28% | 28* | . | -7% | 151% | -10%
Oc1c(Br)cc(C=Nc2ccc3nc(-c4ccccc4)[nH]c3c2)c(O)c1Br | . | 52* | 75* | -2% | ? | 17%
COc1ccc(C2/C=C\CN(S(=O)(=O)c3ccc(C)cc3)[C@H](Cc3ccccc3)C(=O)N2Cc2ccc(F)cc2)cc1 (stereo partly drawn) | ? | 10 | 16 | -3% | 4.1µM* | 8.3µM*
CN(C)c1ccc2c(O)cc(=O)n(C)c2c1 | ? | -1 | 31 | -5% | -4% | 5.2µM*
Cc1ccccc1-n1nc2c(c1NC(=O)c1ccc(Br)o1)CSC2 | -37% | -3 | -11 | -1% | ? | 0%
COc1ccccc1NS(=O)(=O)c1cc(NC(=O)c2cnccn2)ccc1N1CCOCC1 | 2% | -1 | -11 | 0% | 12µM* | ?
Cn1c(=O)c(C(=O)NCC2CCCO2)c(O)c2ccccc21 (stereo not drawn) | -43% | 27* | 45 | -1% | ? | 4%
O=C(NCc1ccccn1)C(=O)Nc1nc(C23CC4CC(CC(C4)C2)C3)cs1 | -3% | -3 | -11 | 20% | -2% | 17%
CCC(C)(C)n1nnnc1C(c1cc2ccc(OC)cc2[nH]c1=O)N1CCN(C2CCCCC2)CC1 (stereo not drawn) | 6% | -6 | -17 | -1% | 10µM* | .
O=C(NCCc1ccc(F)cc1)C1CCN(C(=O)Nc2ccccc2)CC1 | . | . | . | 0% | ? | ?
C=CCc1cc(OC)c(O)c(C(=O)NCCO)c1 | . | . | . | . | 1% | -12%
CCC(C)N(C(=O)Cn1nnc2ccccc21)C(C(=O)Nc1ccc(F)cc1)c1cccc(OC)c1 (stereo not drawn) | ? | -2 | -10 | -2% | ? | 10µM*
CCOC(=O)c1sc(NC(=O)c2ccc(=O)[nH]c2)nc1C | -8% | -3 | 3 | 4% | 21% | 0%
CCOC(=O)c1ccc(NC(=O)CSc2nnc(C3CCCCC3)n2C)cc1 | 3% | -2 | 7 | 14% | 6.6µM* | 8.3µM*
CCN1CCN(C(=S)Nc2cccc(C(F)(F)F)c2)CC1 | -3% | 1 | -2 | 11% | 19% | 9.3µM*
Cc1nc(C)c(/C(O)=C/c2nc3ccccc3oc2=O)s1 | -29% | 22* | -3 | -46% | ? | -95%
S=C(NCc1cccnc1)Nc1ccc(Oc2ccccc2)cc1 | -2% | 12 | 0 | 3% | ? | 26%
c1ccc(-n2ncc3c(NCc4cccs4)ncnc32)cc1 | -9% | 51* | 52* | -13% | 70% | 88%
CC1(C)CC(=O)C2=C(C1)OC(c1ccc(O)cc1)C(C#N)=C2N (stereo not drawn) | 4% | 3 | -11 | 14% | 3% | -2%
CCc1ccc(OCCNC(=O)OCc2ccccc2)cc1 | -17% | -2 | 40 | -1% | 19% | 28%
CC(=O)c1c(C(C)=O)c(C)n(-c2ccc3ncccc3c2)c1C | -3% | -5 | -27 | 2% | 0% | 15%
SMILES | NS1 inh | Cycloheximide cs | Shiga toxin inh | SARS PLP yeast | Pf growth 48h | Pf growth 96h
O=C(CNC(=O)c1ccc(Br)o1)NCC1CCCCC1 | . | . | . | 1% | -16% | 6%
Cc1cc(=O)oc2c3c(cc(OCC(=O)N[C@@H](CC(C)C)C(=O)O)c12)OC(C)(C)CC3 | 0% | -3 | 29 | 0% | -10% | -7%
CC(C)(C)n1cnc2cc(NC(=O)c3cccs3)ccc21 | -4% | 34* | 104* | 1% | 33% | 0%
Cc1cccc(/C(N)=N/OC(=O)c2cccs2)c1 | -199% | 71* | 106* | -34% | 311% | 3%
Cc1ccc(S(=O)(=O)Nc2cc(C(F)(F)F)ccc2N2CCOCC2)c(C)c1 | 2% | -4 | 14 | 3% | ? | 12µM*
Cc1ccnc(N/C=C/C(=O)c2ccc(Br)cc2)c1 | -6% | 49* | 110* | -2% | 58% | 122%
CCOc1ccccc1N1CCN(Cc2cn[nH]c2-c2ccc(F)cc2)CC1 | 0% | -3 | -8 | 0% | ? | ?
CCC(CO)N=C1CC(C)(C)CC(=O)/C1=C(/O)CCCN1C(=O)c2ccccc2C1=O (stereo not drawn) | . | 0 | -5 | 4% | 11% | -23%
O=C(CCn1c(=O)[nH]c2ccsc2c1=O)N1CCc2ccccc2C1 | 4% | 4 | 20 | 2% | 11% | 10µM*
Cc1ccc(/C=N/Nc2ccc(Cl)c(C(=O)O)c2)s1 | 9% | 104* | 150* | -9% | 302% | i
NC(=O)c1ccccc1NC(=O)CCCN1C(=O)CCC1=O | 6% | -1 | -9 | -3% | 29% | .
CCOC(=O)C1CCCN(C(=O)c2ccc3ncsc3c2)C1 (stereo not drawn) | . | . | . | -1% | . | .
CC(Oc1ccc(Cl)cc1Cl)C(=O)Nc1ccc(N2CCN(C)CC2)cc1 (stereo not drawn) | -1% | -2 | -12 | 0% | 13µM* | 69%
Cc1cccc(NCc2ccccc2O)c1 | -2% | 18* | 25 | -9% | -4% | 8%
O=c1cc(-c2ccccc2)[nH]n2cnnc12 | 6% | 5 | 14 | 2% | 0%[0.00184 µM] | 26%
O=C1C(=C2SCCCS2)CC/C1=C\c1ccc(F)cc1 | -5% | 31* | 79* | -12% | 4% | 80%
COc1ccc(N2CCN(C(=O)c3cc(=O)c4ccc(C)cc4o3)CC2)cc1 | 9% | 4 | -4 | -2% | -1% | ?
Cc1nn(-c2ccccc2)c(Cl)c1C(=O)NCc1ccccc1F | -17% | 7 | 17 | -3% | ? | ?
COc1ccc(C2c3ccc4ccccc4c3Oc3ncn(CCO)c(=N)c32)cc1 (stereo not drawn) | 3% | -1 | -8 | -3% | ? | 0%
O=C(CSc1nnc(-c2ccc(C(F)(F)F)cn2)o1)Nc1cccc(Cl)c1 | 2% | 17* | 56 | 3% | 115% | 55%
